According to PubChem BioAssay (NCI):
Compounds without any hit were thinned out: in the full panel of roughly 79,000, 15% have a hit. Values without a mark were called inactive. Activity calls are given as the source filed them. Rule as the data show it: active = growth inhibition above about 70%; inactive = the rest. Where a SMILES comes first, the peptide text is derived from it. The star is where a group is joined. X7 = Clc1c(Cl)c(Cl)c(O*)c(Cl)c1Cl; Boc = CC(C)(C)OC(=O)*; OBn = c1ccc(CO*)cc1; Bn = c1ccc(C*)cc1

Tests used:
[1] = NCI Yeast Anticancer Drug Screen. Data for the rad50 strain (AID 155);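 also: 0% = growth of vehicle-only cultures of the same strain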; conditions: S. cerevisiae rad50 strain growth inhibition, hits give high values
Method in brief: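 Readout: growth inhibition relative to vehicle-treated cultures. Compound exposure was carried out in a genetically defined yeast strain deficient in DNA damage repair.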

[2] = NCI Yeast Anticancer Drug Screen. Data for the mec2-1 strain (AID 157); conditions: S. cerevisiae mec2-1 strain, hits give high values
Method in brief: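 Cells of the genetically defined mec2-1 yeast strain are incubated with test compound. Inhibition of growth is calculated against vehicle-treated controls.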

[3] = NCI Yeast Anticancer Drug Screen. Data for the sgs1 mgt1 strain (AID 161);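 also: 0% = growth of cultures given vehicle only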; conditions: S. cerevisiae sgs1 mgt1 strain, hits give high values
Method in brief: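 Test agents were incubated with a DNA-repair-mutant yeast strain. Growth was then read and compared against vehicle-treated controls.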

[4] = NCI Yeast Anticancer Drug Screen. Data for the cln2 rad14 strain (AID 165);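 also: 0% = growth equal to vehicle treated cultures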; conditions: S. cerevisiae cln2 rad14 strain, hits give high values
Method in brief: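 The screen exposed genetically defined yeast (cln2 rad14) to test compounds and scored growth inhibition relative to vehicle-treated controls.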

[5] = NCI Yeast Anticancer Drug Screen. Data for the bub3 strain (AID 167); conditions: S. cerevisiae bub3 mutant strain, hits give high values
Method in brief: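 Readout: yeast growth inhibition, expressed relative to vehicle-only wells. The test organism is a mutant strain from a panel with lesions in DNA repair or checkpoint genes.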

[6] = NCI Yeast Anticancer Drug Screen. Data for the mlh1 rad18 strain (AID 175); conditions: S. cerevisiae mlh1 rad18 strain growth inhibition, hits give high values
Method in brief: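 Compound-treated yeast growth, normalised to vehicle controls. Strain bears defined DNA repair mutations.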

[7] = at 5.0 µM (retest, dose inferred, filed as 0.5)
[8] = at 50.0 µM (retest, dose inferred, filed as 5.0)

Row | Compound | growth inhibition [1, 7] | growth inhibition [1, 8] | growth inhibition ([1]; at 50.0 µM) | growth inhibition [2, 7] | growth inhibition [2, 8] | growth inhibition ([2]; at 50.0 µM) | growth inhibition [3, 7] | growth inhibition [3, 8] | growth inhibition ([3]; at 50.0 µM) | growth inhibition [4, 7] | growth inhibition [4, 8] | growth inhibition ([4]; at 50.0 µM) | growth inhibition [5, 7] | growth inhibition [5, 8] | growth inhibition ([5]; at 50.0 µM) | growth inhibition [6, 7] | growth inhibition [6, 8] | growth inhibition ([6]; at 50.0 µM)
1 | COc1ccc2c(c1)sc(/C=C/c1ccc(O)c3ncccc13)[n+]2C | 12% | 88% (active) | 92.3% (active) | 49% | 92% (active) | 93.6% (active) | -53% | 94% (active) | 92% (active) | 3% | 86% (active) | 90.3% (active) | 19% | 86% (active) | 89.9% (active) | 62% | 92% (active) | 92.4% (active)
2 | S=c1nc(/C=C/c2ccc(Cl)c(Cl)c2)[nH][nH]1 | 29% | 68% | 79.5% (active) | 28% | 51% | 44.8% | 27% | 51% | 65.2% | 31% | 42% | 65% | 33% | 67% | 83.7% (active) | 39% | 71% (active) | 22.6%
3 | NCc1ccccc1-c1c2nc(c(-c3ccccc3CN)c3ccc([nH]3)c(-c3ccccc3CN)c3nc(c(-c4ccccc4CN)c4ccc1[nH]4)C=C3)C=C2 | 41% | 84% (active) | 79% (active) | 34% | 83% (active) | 83% (active) | 37% | 82% (active) | 86.2% (active) | 32% | 66% | 78.8% (active) | 37% | 90% (active) | 79.7% (active) | 54% | 84% (active) | 76.2% (active)
4 | COC(=O)CSc1nc2ccccc2[nH]1 | -146% | -48% | 27% | -48% | -47% | -11.8% | -64% | -39% | -6.2% | -50% | -59% | -27.1% | -63% | -46% | -19.6% | -119% | -119% | -29.6%
5 | CC(C)C1=CC[C@H]2C(=C1)CC[C@@H]1[C@]2(C)CCC[C@@]1(C)C(=O)O | -2% | 90% (active) | 79.3% (active) | 15% | 91% (active) | 84.5% (active) | 9% | 91% (active) | 74.8% (active) | -9% | 92% (active) | 87% (active) | -6% | 89% (active) | 78.2% (active) | 7% | 90% (active) | 77.1% (active)
6 | COC(=O)C1c2cc3c(c(O)c2CCC1(C)O)C(=O)c1c(O)cc2c(c1C3=O)OC1OC2(C)C(O)C(N(C)C)C1O (stereo unspecified) | 19% | 63% | 91.9% (active) | 28% | 59% | 86.3% (active) | 12% | 58% | 92.6% (active) | 15% | 73% (active) | 69.3% | 72% (active) | 90% (active) | 83.8% (active) | 36% | 98% (active) | 93% (active)
7 | NNc1cc(Cl)ccc1Cl | 73% (active) | 93% (active) | 90.7% (active) | 91% (active) | 99% (active) | 91.8% (active) | 57% | 98% (active) | 94% (active) | 80% (active) | 98% (active) | 91.8% (active) | 89% (active) | 99% (active) | 91.5% (active) | 55% | 100% (active) | 90.7% (active)
8 | CCOC(=O)/C(=C\c1ccccc1)C(=O)CCN1CCOCC1 | 37% | 99% (active) | 95.5% (active) | 24% | 99% (active) | 84.5% (active) | 12% | 99% (active) | 41% | 45% | 99% (active) | 75.9% (active) | 20% | 99% (active) | 76% (active) | 10% | 99% (active) | 84.8% (active)
9 | C/C(=N\NC(=S)N/N=C(\C)c1ccccn1)c1ccccn1 | 93% (active) | 99% (active) | 88.2% (active) | 90% (active) | 99% (active) | 91.5% (active) | 88% (active) | 99% (active) | 84.7% (active) | 93% (active) | 98% (active) | 88.2% (active) | 95% (active) | 99% (active) | 87.9% (active) | 93% (active) | 99% (active) | 83% (active)
10 | c1ccc2c(c1)Sc1nccc3ccnc-2c13 | 92% (active) | 95% (active) | 82.3% (active) | 28% | 93% (active) | 79.3% (active) | 23% | 92% (active) | 80.7% (active) | 10% | 88% (active) | 72.8% (active) | 25% | 92% (active) | 79.7% (active) | 50% | 91% (active) | 79.2% (active)
11 | CCCCNC(=S)NC1OC(CO)C(O)C(O)C1O (stereo unspecified) | 2% | 7% | 99.3% (active) | 2% | 10% | 99.4% (active) | -1% | 0% | 99.5% (active) | -4% | -3% | 99% (active) | -4% | -4% | 99.2% (active) | -1% | 20% | 99% (active)
12 | CC(C)CC(NC(=O)C(CCC(=O)OCc1ccccc1)NC(=O)OC(C)(C)C)C(=O)NC(COCc1ccccc1)C(=O)NC(Cc1ccccc1)C(=O)Oc1c(Cl)c(Cl)c(Cl)c(Cl)c1Cl (stereo unspecified) (Boc-E(OBn)LS(Bn)F-X7; configuration not given here) | 39% | 58% | 80.5% (active) | 36% | 56% | 84.8% (active) | 38% | 80% (active) | 82.8% (active) | 26% | 53% | 85.3% (active) | 34% | 84% (active) | 78% (active) | 42% | 76% (active) | 79.6% (active)
13 | Cc1cc(Br)c(P(=O)(O)O)cc1[N+](=O)[O-] | -3% | -10% | 74.1% (active) | -7% | -3% | 42.7% | -3% | -14% | 72% (active) | 0% | -5% | -2.55% | 3% | 6% | 4.4% | 3% | -4% | 64%
14 | O=C1C=CCCCC1(c1ccccc1)c1ccccc1 | 2% | 8% | 77.5% (active) | 0% | 14% | 70.3% (active) | 5% | 15% | 85.4% (active) | 9% | 4% | 19.9% | -3% | -6% | 52.2% | -3% | 12% | 73.6% (active)
15 | O=C(O)c1ccccc1-c1c2ccc(=O)c(Br)c-2oc2c(Br)c(O)ccc12 | 13% | 93% (active) | 87.5% (active) | 42% | 99% (active) | 98% (active) | 33% | 98% (active) | 99.5% (active) | 14% | 96% (active) | 97.5% (active) | -1% | 96% (active) | 96.4% (active) | 49% | 97% (active) | 97.8% (active)
16 | CCCCN(CCCC)CCCCCCNc1cc(OC)cc2cccnc12 | 4% | 32% | 98.2% (active) | 1% | 14% | 98.6% (active) | 3% | 13% | 99% (active) | 5% | 39% | 98.1% (active) | 9% | 30% | 99% (active) | -4% | 9% | 98.7% (active)
17 | Cn1c(=O)c2c(ncn2CCCCOc2ccc3c(c2)[n+]([O-])nc(N)[n+]3[O-])n(C)c1=O | 4% | 38% | 44% | 14% | 23% | 51.9% | 5% | 34% | 69.9% | -23% | 52% | 69% | -8% | 63% | 56.5% | 32% | 82% (active) | 75.8% (active)
